Among the targets are KCNK6; KCNJ11; KCNK12; KCNJ4; KCNRG.
Holding throughout (assay): pooled miR-30 sensor sort-seq; sequence = guide strand
Holding throughout (details): shRNA
Further: reference of the scale not given here.

With TTGCTGGTGCGACTCCGGCTGG, the sensor-assay potency score (higher = more potent) with KCNK6 was -1.34.
Still for that read-out and setting: with TCCTCATCCGCATTGAAACTGG the figure was -1.46.
In the experiment with KCNJ11, TTGGAGTAGTCCACAGAGTAAC displayed a sensor-assay potency score (higher = more potent) of -1.69.
With AAGAGGTTGAAGAACAGGATGG, the sensor-assay potency score (higher = more potent) in the experiment with KCNK12 is -0.732.
With TTGTAGTGGCTCTTCTCCTCGA, the sensor-assay potency score (higher = more potent) with KCNJ4 is -0.739.
Consider TAGCGCTGCGACTTGTTGCTCA, for which the sensor-assay potency score (higher = more potent) in the experiment with KCNJ4 turned out to be 0.0555.
TCATCCGCATTGAAACTGGCAG: in the experiment with KCNK6, the sensor-assay potency score (higher = more potent) was -0.75.
As to TTGAGCACCTGCTTGATGAGGA, in the experiment with KCNK12, the sensor-assay potency score (higher = more potent) came to 0.236.
Sequence AAGGCATCCAAGAAGCTCCAGG returned a sensor-assay potency score (higher = more potent) with KCNK6 of -0.209.
In the experiment with KCNJ4, TCTCGTAGCAGAAGGCACTGGG came in with a sensor-assay potency score (higher = more potent) of 0.705.
In the experiment with KCNK12, TTGTTCATGATGCCCAGCGCGC had a sensor-assay potency score (higher = more potent) of -1.54.
TTGATGAGGATGGAGATGACGT: the sensor-assay potency score (higher = more potent) with KCNK12 is -0.352.
TTCTGCAGCAGCGCCAGCGACA: the sensor-assay potency score (higher = more potent) in the experiment with KCNK12 was -1.81.
The sequence TGGAGGTCGGACACGTGGCGGA had a sensor-assay potency score (higher = more potent) with KCNK6 of -1.12.
Regarding TAGACTGTGACCAGCACCTTGT, the sensor-assay potency score (higher = more potent) with KCNK6 is -0.385.
TACATGGCCGAGGCGCAGCAGG gave a sensor-assay potency score (higher = more potent) in the experiment with KCNK12 of -1.41.
In turn, TCGCGCACCGAAATGACCGCGT returned a sensor-assay potency score (higher = more potent) with KCNJ4 of -0.495.
For TAGTCCACAGAGTAACGTCCGT, the sensor-assay potency score (higher = more potent) with KCNJ11 was -0.814.
Consider AAAACGTGAGTAGTCCACCTTG, for which the sensor-assay potency score (higher = more potent) with KCNJ4 was -0.537.
In the experiment with KCNK12, TTGAAGAACAGGATGGTCCCAG showed a sensor-assay potency score (higher = more potent) of 0.312.
Sequence TTTGACGGTGTTGCCAAACTTG yielded a sensor-assay potency score (higher = more potent) with KCNJ11 of -0.73.
In the experiment with KCNK6, TTGTGTACCCATAGCCCACGGT displayed a sensor-assay potency score (higher = more potent) of -0.627.
TAGAAGGCATCCAAGAAGCTCC registered a sensor-assay potency score (higher = more potent) with KCNK6 of -0.185.
In the experiment with KCNJ11, ATGCTTGCTGAAGATGAGGGTC had a sensor-assay potency score (higher = more potent) of -1.14.
For the sequence TCGGAGCCTGGCTTCGTGCGGC, the sensor-assay potency score (higher = more potent) in the experiment with KCNK6 is -0.634.
In the experiment with KCNK12, TTGACGCACACGCTGCGCGGGT displayed a sensor-assay potency score (higher = more potent) of -0.763.
As for ATGAAGGAGTCGATGACGCAGC, the sensor-assay potency score (higher = more potent) in the experiment with KCNJ4 is -1.02.
Consider TAGGTCTTGTGAAAACGTGAGT, for which the sensor-assay potency score (higher = more potent) with KCNJ4 is -0.691.
TCGAGCGCCGAGAAGACTGTGG: the sensor-assay potency score (higher = more potent) with KCNK12 is -0.801.
TTACTCTCCTGCAGCTCCCGGG: the sensor-assay potency score (higher = more potent) in the experiment with KCNJ4 was -0.832.
In the case of TTGGCCGTTCTTCTTGACGAAG, in the experiment with KCNJ4, the sensor-assay potency score (higher = more potent) is -1.51.
In the experiment with KCNJ4, TCGCTGGCCAGGTAGGAGCTGC yielded a sensor-assay potency score (higher = more potent) of -1.22.
Take TTATTGACAACGGAGAAGGCAG: the sensor-assay potency score (higher = more potent) in the experiment with KCNJ11 was -0.854.
As for TTAGCAAGCACGACCCGCCCCA, the sensor-assay potency score (higher = more potent) in the experiment with KCNK6 was -0.345.
Regarding TAAAGCAGAAGTAGAAGGCATC, the sensor-assay potency score (higher = more potent) with KCNK6 is -0.372.
Sequence TATAGCATTCAGTTTTGTCTTC registered a sensor-assay potency score (higher = more potent) in the experiment with KCNRG of 0.0468.

Source of the values: the OligoGym collection.
